The list is a sample of the results.
aSyn UTR act: Activators via SNCA 5'UTR binding, MLPCN. alpha-synuclein 5'UTR reporter, activators screen. activity score, % (tested at 7.5 µM), hits read low. hit rate 7.1% among 300,000; in the data active = activity score below about -60%
Of the large screens only hits and unclear results are named; the others gave an inactive call.

COc1ccccc1NC(CC(=O)c1ccccc1)C(=O)OCC(=O)c1ccc(F)cc1 (stereo not given)	aSyn UTR act -235.3
COc1ccc(C(=O)Nc2nnc(-c3ccccc3)s2)cc1	aSyn UTR act -189
CN(C)c1ccc(NC(=S)c2ccccn2)cc1	none
COC(=O)c1cccc(NC(=O)/C=C/c2ccc3c(c2)OCO3)c1	none
COc1ccc(/C=C(\C#N)c2nc3ccccc3[nH]2)cc1O	aSyn UTR act -144
CCN(CC)c1ccc(/C=N/n2c(-c3ccccc3Br)n[nH]c2=S)cc1	none
C=CCOc1cccc(/C=C/c2nc3ccccc3c(=O)[nH]2)c1	aSyn UTR act -182
COc1ccccc1C(=O)Nc1nnc(SCC(=O)Nc2ccc3c(c2)oc2ccccc23)s1	aSyn UTR act -152
O=C(NC1CCCC1)c1n[nH]c2ccccc12	aSyn UTR act -85.7
c1cnc2c(SCc3ccc(-c4nnco4)cc3)cccc2c1	aSyn UTR act -82.2
Oc1ccc(C2=NNC(=NCc3ccc4c(c3)OCO4)SC2)c(O)c1	aSyn UTR act -87
COc1ccccc1C1C=C(c2ccc(C)cc2)Nc2nnnn21 (stereo not given)	aSyn UTR act -128
COc1ccc(CCNC(=O)c2ccc3nc(N4CCCCC4)sc3c2)cc1OC	aSyn UTR act -130.9
Cc1c(/C=C/C(=O)c2ccc(C(C)C)cc2)cnn1C	aSyn UTR act -92
CC(C)c1ccc(NC(=O)c2cccc(Br)c2)cc1	aSyn UTR act -174
Cc1ccc(C=Nc2ccccc2C(N)=O)o1	aSyn UTR act -154
Cc1ccc(Nc2nc3ccccc3c(=O)[nH]2)cc1C	aSyn UTR act -194.9
CCOc1ccc(-c2nc(CSc3nnc(N)s3)cs2)cc1	aSyn UTR act -90
Cn1c(NCc2ccco2)nc2ccccc21	aSyn UTR act -102
COCc1nc(-c2ccc(-c3ccc(C)cc3)nc2OC)no1	aSyn UTR act -190.1
Cc1cccc(-n2ncc3c(NCc4cccs4)ncnc32)c1	aSyn UTR act -112
COc1cc(C2c3cc4c(cc3C(OC3OC5COC(c6cccs6)OC5C(O)C3O)C3COC(=O)C23)OCO4)cc(OC)c1O (stereo not given)	none
O=[N+]([O-])c1cccnc1Sc1ccc(Br)cc1	none
O=C(NN1CCCCC1)c1cccc(COc2ccc(Cl)cc2)c1	aSyn UTR act -167
CC(C)C(=O)Nc1ccc(NC(=O)c2cccs2)cn1	aSyn UTR act -131.8
c1coc(CN2CN=C(Nc3nc4ccccc4s3)NC2)c1	aSyn UTR act -80.6
Cc1cc(OCCN2CCOCC2)ccc1Cl	aSyn UTR act -76
CC(=O)NCCOc1ccc2oc3ccccc3c2c1	aSyn UTR act -133.0
COC(=O)c1ccc2nc(-c3cccc(N)c3)cn2c1	none
COc1ccc(-c2csc(Nc3ccccn3)n2)cc1OC	aSyn UTR act -170
C/C(=N\Nc1nc(Cl)c(Cl)cc1Cl)c1ccc(S(=O)(=O)NCc2ccco2)cc1	aSyn UTR act -63.8
CCOc1ccc(-c2cn(-c3cccc(SC)c3)c(=O)[nH]2)cc1	aSyn UTR act -72
Cc1ccc(OCCCCCCN2CCNCC2)cc1	aSyn UTR act -64
CCOc1cc(/C=C/C(=O)c2ccc(O)cc2)ccc1OCC(=O)N(C)C	aSyn UTR act -94
Nc1c(C(=O)Nc2ccc3c(c2)OCCO3)nnn1Cc1ccc(F)cc1	aSyn UTR act -178.8
O=C(Nc1ccc2oc(-c3cccnc3)nc2c1)c1ccc([N+](=O)[O-])o1	aSyn UTR act -97
COc1ccccc1-n1cnc(N)c1C(=O)c1ccccc1	aSyn UTR act -153
COc1ccc(COc2ccsc2C(=O)Nc2ccc(Cl)c(Cl)c2)cc1	aSyn UTR act -68
Cc1cccn2cc(CSc3ccccc3N)nc12	aSyn UTR act -117.2
COc1cc(C(=O)N=c2sc3c(C)ccc(OC)c3n2C)cc(OC)c1OC	aSyn UTR act -222
COC(=O)c1c(C)[nH]c(C(=O)OCc2ccc(F)cc2)c1C	aSyn UTR act -189
Cc1ccc(-c2cc(-c3ccccc3O)nc(N/N=C/c3cccnc3)n2)cc1	aSyn UTR act -100
Cc1ccc(OCc2cnc(Cl)s2)c(C)c1	aSyn UTR act -134
CCOc1ccc(NC(=O)CSc2nncc(=O)[nH]2)cc1	aSyn UTR act -76
CC(C)CCNc1nc(N)c([N+](=O)[O-])c(NCC2CCCO2)n1 (stereo not given)	none
Cc1cc(N2CCCCC2)nc(SCC(=O)c2ccccc2)n1	aSyn UTR act -119
O=C(Nc1nc2cc3c(cc2s1)OCCO3)c1ccco1	none
CCC(=O)Nc1ccc(-c2cc3ccccc3oc2=O)cc1	none
COCCCNc1oc(/C=C/c2ccccc2)nc1C#N	aSyn UTR act -114
CC(C)(C)c1ccc(OCC(O)CN2CCOCC2)cc1 (stereo not given)	aSyn UTR act -120
Cc1ccc(C(=O)Nc2cccc(C(=O)N3CCN(C)CC3)c2)cc1	aSyn UTR act -97.8
CC(=O)Nc1nc2ccc(NC(=O)c3ccco3)cc2s1	aSyn UTR act -77
